Measurements taken from PubChem BioAssay.
Where “and” joins values, the source holds several entries; their conditions need not be identical. Equal values may be shown once. Calls of active or inactive are those of the source.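 The calls were made as follows, unless noted: active = compounds whose cell count with miR-34 switched on is under 0.7 times the count with it off; inactive = the rest.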

Assays:
[1] = system: Aerobactin synthetase IucA (Klebsiella pneumoniae); test: inhibition of K. pneumoniae IucA enzyme – biochemical, Tocris library, absorbance (AID 1345561; call rule not given here;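 also: 100% = enzyme without compound and 0% = no enzyme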); conditions: purified IucA enzyme assay, absorbance (OD) read-out; stronger effect = lower value;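 tested at 8 µM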
[2] = viability loss with induced miR-34 in A549 – imaging, A549 dox-inducible miR-34, nuclei and caspase counts, primary screen (AID 1347080); conditions: A549 miR-34 inducible, Hoechst nuclei count, 48 h
[3] = galactose survival enhancers in mitochondrial complex I cybrids – cell-based, galactose medium, ATP luminescence, primary screen (AID 1645843;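 active = z-score of at least 1.8 in each of two replicates, scored against plate mean and spread of sample wells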;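 also: positive z means more ATP and so rescue of galactose-driven cybrid death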); conditions: complex I mutant cybrid cells, 72 h, stronger effect = higher value
[4] = stronger effect = lower value, cell number ratio, induced over uninduced
[5] = measured here: relative caspase fold change +Dox/-Dox
[6] = measured here: total cells with miR-34 induction, stronger effect = lower value
[7] = measured here: total cells without miR-34 induction

SMILES	remaining activity [1]	fold change [2, 4]	fold change [2, 5]	cell count [2, 6]	cell count [2, 7]	z-score [3]
CC(N)(C(=O)O)c1ccc(-c2nn[nH]n2)cc1 (stereo unspecified)	94.5% (inactive)	0.913 (inactive)	0.762	8200	8980	1.42 (inactive)
COC(=O)C1=C(C)NC(C)=C(C(=O)OCCSc2ccccc2)C1C (stereo unspecified)	91.1% (inactive)	0.923 (inactive) and 0.85 (inactive)	0.923 and 0.966	2710 and 6700	2930 and 7880	-0.87 (inactive)
N[C@@H]1CCN(O)C1=O	121% (inactive)	0.981 (inactive)	0.836	9080	9260	0.66 (inactive)
OC(CN1CCNCC1)Cn1c2ccc(Br)cc2c2cc(Br)ccc21 (stereo unspecified)	103% (inactive)	1.43 (inactive)	0.602	284	198	-0.705 (inactive)
CC1(C)Oc2ccc(C#N)cc2[C@H](N2CCCC2=O)[C@H]1O (racemic)	116% (inactive)	0.905 (inactive)	1.25	8970	9900	0.155 (inactive)
N[C@@H](Cc1cc(CP(=O)(O)O)cc(-c2ccccc2Cl)c1)C(=O)O	118% (inactive)	0.967 (inactive)	1.52	9360	9670	0.225 (inactive)
O=C1c2ccccc2CCC1CNCCc1ccc(O)cc1 (stereo unspecified)	104% (inactive)	0.994 (inactive)	0.835	8920	8970	-1.23 (inactive)
O=C(O)CCC/C=C\C[C@@H]1CO[C@H](C(F)(F)F)O[C@@H]1c1ccccc1O	111% (inactive)	0.924 (inactive)	0.777	7790	8430	0.14 (inactive)
COc1cc(OC)c(C(=O)CCCCN2CCC3(CC2)NC(=O)NC3=O)cc1NS(=O)(=O)c1ccc(C(F)(F)F)cc1	118% (inactive)	0.962 (inactive)	0.689	8560	8900	-0.165 (inactive)
Cc1ccc(/C=C2\CNC/C(=C\c3ccc(C)cc3)C2=O)cc1	95.5% (inactive)	0.9 (inactive)	0.964	500	556	-0.645 (inactive)
c1ccc(N2CCN(Cc3nc4ccccc4[nH]3)CC2)nc1	78.8% (inactive)	0.909 (inactive)	2.02	8260	9090	0.04 (inactive)
CO[C@]12C[C@@H](COC(=O)c3cncc(Br)c3)CN(C)[C@@H]1CC1=CN(C)C3C=CC=C2C13 (stereo partly specified)	107% (inactive)	0.94 (inactive)	0.794	7700	8200	0.455 (inactive)
CCOC(=O)c1c(C)[nH]c2ccc3c(c12)CN1CCc2cc(OC)ccc2C1O3 (stereo unspecified)	112% (inactive)	0.942 (inactive)	0.667	3940	4180	-0.785 (inactive)
O=[N+]([O-])c1ccccc1S(=O)(=O)NCC1CCC(CNCC2CCc3ccccc3C2)CC1 (stereo unspecified)	97.1% (inactive)	0.747 (inactive)	1.77	2050	2740	-0.675 (inactive)
COc1cc2c(cc1OC)C(c1ccc(N)cc1)=NNC(=O)C2	103% (inactive)	1.07 (inactive)	0.53	4030	3760	0.045 (inactive)
Cc1ccccc1N1CCN(S(=O)(=O)CC23CCC(C[C@@H]2NC(=O)[C@@H](N)CCS(C)(=O)=O)C3(C)C)CC1 (stereo partly specified)	82.6% (inactive)	0.868 (inactive)	1.54	7420	8540	-0.14 (inactive)
COc1ccc(-c2nc(-c3ccc(-c4cccc(Cl)c4)o3)[nH]c2-c2ccc(OC)cc2)cc1	125% (inactive)	0.932 (inactive) and 1.97 (inactive)	1.76 and 0.641	4720 and 2100	5060 and 1060	-0.15 (inactive)
COc1ccc(NC(=O)c2cc(OCCCN(C)C)nn2Cc2ccccc2)cc1	99.8% (inactive)	0.937 (inactive)	1.3	8250	8810	-0.3 (inactive)
C/C(=N\NC(=O)[C@@H]1C(=O)NC[C@H]1c1ccccc1)c1cccc(Br)c1	103% (inactive)	0.887 (inactive)	1.69	8430	9510	0.375 (inactive)
NCCCCCc1cnc[nH]1	118% (inactive)	0.92 (inactive)	0.639	9140	9930	-0.155 (inactive)
OC[C@H]1O[C@@H](n2cnc3c(NC4CCCC4)ncnc32)[C@H](O)[C@@H]1O	123% (inactive)	0.882 (inactive)	0.89	9040	10200	0.51 (inactive)
